PLAP act: activators of human placental alkaline phosphatase; purified PLAP enzyme, luminescent substrate read-out; active compounds read high; P05187; 96,000 tested, 1.2% active; activation fold at 20 µM; in the data active = activation fold above about 2
TNAP act mid DEA: activates human TNAP at intermediate phosphate acceptor concentration | P05186 | purified TNAP, CDP-star luminescence, 100 mM DEA, 30 min; active compounds read high; scale: 0 levamisole-inhibited, 1 vehicle-only enzyme | 64,000 tested, under 10 active | activation factor at 20 µM;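 active = activation factor of at least 2 at 20 µM, relative to controls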
Ec RNAP inh: blocks E. coli RNA polymerase transcription; P0A8V2; fluorescence transcription assay; inhibition, %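 (tested at 10 µM)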; 62,000 tested, 0.2% active; in the data active = inhibition above about 20%
Hits are given with their value; . = inactive; / = no result given. This is one part of a sample in which hits are shown more often than they occur.

SMILES | PLAP act | TNAP act mid DEA | Ec RNAP inh
CCOCCn1c(CN2CCCCC2)nc2c1c(=O)n(C)c(=O)n2C | / | . | .
Cc1cc(N2CCN(c3cccc(C(F)(F)F)c3)CC2)n2ncnc2n1 | . | . | .
O=C(NNc1ccccn1)C(=O)NNS(=O)(=O)c1ccc(Cl)cc1 | 2.4 | / | /
CC(NC(=O)OCc1ccccc1)C(=O)N1CC(O)CC1C(=O)O (configuration not stated) | . | . | .
CCCCc1nc(SCC(=O)Nc2ccc(S(N)(=O)=O)cc2)n[nH]1 | 2 | . | .
COc1ccc(OC)c(NC(=O)C2CCN(Cc3cnn(-c4ccccc4)c3-n3cccc3)CC2)c1 | . | / | /
CCOC(=O)c1c(-c2ccc(C)o2)csc1NC(=O)CN1CCOCC1 | . | / | /
O=C(NCc1ccco1)C1Cc2ccccc2CN1S(=O)(=O)c1ccccc1F (configuration not stated) | / | . | .
COCCCn1c(SCC(=O)n2c(C)c(C)c3ccccc32)nnc1-c1ccoc1C | . | . | .
Cc1ccc(C(=O)c2cn[nH]c2-c2cc(Cl)ccc2O)cc1 | 2.3 | . | .
COc1ccc(/C(O)=C2/C(=O)C(=O)N(CCCN(C)C)C2c2ccco2)cc1Cl (configuration not stated) | / | . | .
Cc1cccc(C)c1NC(=S)NNc1ncc(C(F)(F)F)cc1Cl | 2.1 | / | /
CCNC(=S)NC1CC2CCCC(C1)N2Cc1ccco1 (configuration not stated) | . | / | /
CC(=O)N1CCC2(CC1)C(C#N)=C(N)Oc1n[nH]c(CSc3ccc(C)cc3)c12 | 2 | . | .
COc1ccc(NC(=O)CSc2nnc(Cc3ccccc3)o2)c(OC)c1 | 2.3 | . | /
Cc1nnc2n1NC(c1ccc(Cl)cc1)C(C(=O)N1CCC(C)CC1)S2 (configuration not stated) | . | . | .
CCCCCCc1nc2ccccc2c(=O)n1NC(=O)c1c(O)c2cccc3c2n(c1=O)CCC3 | . | / | /
CN(C)Cc1nc2c(c(=O)[nH]1)C1(CCCCC1)Cc1ccccc1-2 | . | . | .
COc1ccccc1OCC(=O)N1CCN(c2ccccc2OC)CC1 | . | . | .
CC(C)CNS(=O)(=O)c1ccc(CCC(=O)Nc2ccc3c(c2)OCCO3)cc1 | . | / | /
Cc1ccnc(N2CCC(C(=O)Nc3ccc(Oc4ccccc4)cc3)CC2)n1 | . | . | .
COc1ccc(CCn2c(C)cc(C(=O)CSc3nnnn3-c3ccccc3)c2C)cc1 | . | / | /
C/C(=N\Nc1nc2c(s1)CCCC2)c1ccccc1 | 2.3 | / | /
COc1cc(NS(=O)(=O)c2ccc(Br)cc2)c(OC)cc1NC(=O)c1ccco1 | . | . | .
Cc1cc(Cl)ccc1N(CC(=O)N=Nc1c(O)[nH]c2ccccc12)S(C)(=O)=O | 2.1 | / | /
SMILES | PLAP act | TNAP act mid DEA | Ec RNAP inh
Cc1nc2sc(C(c3ccc(F)cc3)N3CCN(C(=O)c4ccco4)CC3)c(O)n2n1 (configuration not stated) | / | . | .
Cc1cc2ncc(-c3ccc(Cl)cc3)c(N)n2n1 | 2 | . | .
O=C(OCC(F)(F)C(F)F)c1ccccc1C(=O)Oc1ccc(F)cc1F | . | . | .
CCc1cc(=O)oc2cc(OC(C)C(=O)O)c(Cl)cc12 (configuration not stated) | . | . | .
COc1ccc(-c2cc(C(=O)Nc3cc(C)n(Cc4ccc(Cl)cc4)n3)no2)cc1OC | . | . | .
C=CCNS(=O)(=O)c1nc(C)c(Cl)c(C)c1C#N | . | . | .
CC(C)OC(=O)CSc1nc2ncccc2[nH]1 | . | . | .
CCCN(CCC)c1ncnc2nc[nH]c12 | 2.3 | . | .
O=C(O)C1C2C=CC(C2)C1C(=O)NCCCn1ccnc1 (configuration not stated) | . | . | .
Cc1c(/C=N/NC(=O)c2cc(=O)[nH]c(=O)[nH]2)c2ccccn2c1C(=O)c1ccccc1 | 2.2 | / | /
Cn1c(SCc2nc3ccccc3[nH]2)nnc1-c1ccccn1 | . | . | .
Nc1nc2n(n1)C1(CCCCC1)C1=C(CCCC1)N2 | 2.1 | . | .
Cc1occc1C(=O)NNC(=O)Cc1ccccc1 | . | / | /
CSC(=NNC(=O)c1ccc(O)cc1)SC | . | / | /
CN(C(=O)CSc1nnc(Nc2ccccc2)s1)c1c(N)n(Cc2ccccc2)c(=O)[nH]c1=O | 2.1 | / | /
CCCCCn1c(CN2CCN(c3cccc(Cl)c3)CC2)nc2c1c(=O)n(C)c(=O)n2C | . | . | .
Nc1c(-c2ccc(Cl)cc2)cnc2ncnn12 | . | / | /
CCOc1ccc(C(=O)NN2C(=O)C3C4C=CC(O4)C3C2=O)cc1 (configuration not stated) | . | / | /
CCOc1ccc2nc(NCCNC(=O)Nc3ccccc3)c(C#N)cc2c1 | . | . | .
N#C/C(=C\c1cn[nH]c1-c1ccc(Cl)cc1)C(=O)NCc1ccccc1 | 2.1 | / | /
